# Test results: the antibiotic and cytotoxicity screens of Wong et al. (2023)
# The whole screen tested about 39,000 compounds, of which about 1,500 (3.8%) were called active. Many of the other results were omitted from the sample, so actives are more common in it than they were.
# Test system: HSkMC (human skeletal muscle cells)
# Test: cytotoxicity call (relative viability < 0.9)
# Settings: 10 µM
row,SMILES,cytotoxicity call
1,C[C@H](CO)N1C[C@H](C)[C@H](CN(C)S(=O)(=O)c2ccc(C(F)(F)F)cc2)OCc2ccccc2-c2ccccc2C1=O,inactive
2,C[C@H](CO)N1C[C@H](C)[C@@H](CN(C)Cc2ccc(-c3ccccc3)cc2)Oc2c(NC(=O)CCCCCC(=O)Nc3ccccc3N)cccc2C1=O,inactive
3,Cn1c(C(=O)N[C@H](CO)Cc2c[nH]c3ccccc23)cc(=O)n(C)c1=O,inactive
4,Cc1cc(OCc2nnc(SC3CCCC3)n2-c2cccnc2)ccc1-c1ccc(S(C)(=O)=O)cc1,active
5,COC(=O)c1ccc(O)cc1,inactive
6,C[C@@H]1CN([C@H](C)CO)C(=O)c2cc(NC(=O)Nc3ccc(F)cc3)ccc2O[C@H]1CN(C)CC1CCCCC1,inactive
7,COc1ccccc1N1CCN(CC(O)COc2cccc3ccccc23)CC1 (configuration not stated),inactive
8,COc1ccc(NC(=O)N2C[C@@H](O)COC[C@@H]3O[C@H](CC(=O)NC4Cc5ccccc5C4)CC[C@H]32)cc1,inactive
9,C=CC(C)(C)c1[nH]c2ccccc2c1C1=C(O)C(=O)C(c2c[nH]c3c(CC=C(C)C)cccc23)=C(O)C1=O,active
10,Cn1cc(CN2CCC(C(=O)N[C@@H](c3ccc(F)cc3)c3ccc4ccccc4n3)CC2)c2ccccc21,active
11,COc1ccc(NC(=O)N(C)C[C@H]2Oc3c(NS(C)(=O)=O)cccc3C(=O)N([C@H](C)CO)C[C@@H]2C)cc1,inactive
12,C[C@H](CO)N1C[C@H](C)[C@H](CN(C)Cc2ccc(C(F)(F)F)cc2)Oc2ccc(NC(=O)Nc3ccc4c(c3)OCO4)cc2CC1=O,inactive
13,COc1ccc(S(=O)(=O)Nc2ccc3c(c2)C(=O)N([C@H](C)CO)C[C@@H](C)[C@H](CN(C)Cc2ccc(Cl)c(Cl)c2)OCCCC[C@@H](C)O3)cc1,inactive
14,C[C@H](CO)N1C[C@H](C)[C@H](CN(C)Cc2cccc(C(F)(F)F)c2)Oc2ncc(/C=C/c3ccccc3)cc2C1=O,active
15,C[C@H]1CN([C@@H](C)CO)C(=O)Cc2cc(NC(=O)CCCN(C)C)ccc2O[C@@H]1CN(C)C(=O)Nc1ccc2c(c1)OCO2,inactive
16,Cc1noc(C)c1S(=O)(=O)Nc1ccc2c(c1)C(=O)N([C@@H](C)CO)C[C@H](C)[C@@H](CN(C)C(=O)Nc1ccccc1)OCCCC[C@@H](C)O2,inactive
17,C=CCC[C@H](Cc1ccc(F)cc1)C(=O)O[C@@H](CNC(=O)[C@@H](CC=C)CC(=O)N[C@@H](CO)Cc1ccccc1)c1ccccc1,inactive
18,C[C@@H]1CCCCO[C@@H](CN(C)Cc2ccc(Cl)c(Cl)c2)[C@@H](C)CN([C@H](C)CO)C(=O)c2cc(NC(=O)Cc3ccccc3)ccc2O1,active
19,O=C(CCCCCNC(=O)OCc1ccc(CN(C(=O)Nc2ccccc2)[C@@H](Cc2ccccc2)Cn2cc(-c3ccccn3)nn2)cc1)NO,inactive
20,C[C@H](CO)N1C[C@H](C)[C@H](CN(C)C(=O)NC2CCCCC2)Oc2cc(-c3cccnc3)ccc2S1(=O)=O,inactive
21,C[C@@H]1CN([C@@H](C)CO)S(=O)(=O)c2ccc(-c3ccc(C(=O)N(C)C)cc3)cc2O[C@H]1CN(C)C(=O)Cc1ccccn1,inactive
22,C[C@@H]1CN([C@@H](C)CO)C(=O)c2cc(NC(=O)C3CC3)ccc2O[C@H]1CN(C)S(=O)(=O)c1ccccc1,inactive
23,CCCc1nc2c(C)cc(-c3nc4ccccc4n3C)cc2n1Cc1ccc(-c2ccccc2C(=O)O)cc1,inactive

row,SMILES,cytotoxicity call
1,C[C@H]1CN([C@@H](C)CO)C(=O)c2cc(NC(=O)CCCCCC(=O)Nc3ccccc3N)ccc2O[C@@H]1CN(C)S(C)(=O)=O,inactive
2,Clc1cccn2nnnc12,inactive
3,C[C@H]1CN([C@@H](C)CO)C(=O)Cc2cc(N(C)C)ccc2O[C@@H]1CN(C)S(=O)(=O)c1ccc(F)cc1,inactive
4,O=C(C[C@H]1C[C@H]2c3cc(NS(=O)(=O)c4ccc(F)cc4)ccc3O[C@H]2[C@@H](CO)O1)NCc1ccc(Oc2ccccc2)cc1,active
5,C[C@@H]1CN([C@H](C)CO)C(=O)c2cccc(NC(=O)Nc3ccccc3)c2O[C@H]1CN(C)Cc1ccc(-c2ccccc2)cc1,active
6,C[C@@H]1CN([C@H](C)CO)C(=O)CCCn2cc(nn2)CO[C@H]1CN(C)S(=O)(=O)c1cn(C)cn1,inactive
7,C[C@H]1CN([C@@H](C)CO)C(=O)c2cc(NS(=O)(=O)c3ccc(F)cc3)ccc2O[C@H]1CN(C)Cc1ccc(Cl)c(Cl)c1,inactive
8,C[C@H]1CN([C@@H](C)CO)S(=O)(=O)c2ccc(C#Cc3cccc(F)c3)cc2O[C@@H]1CN(C)S(=O)(=O)c1cn(C)cn1,inactive
9,CC(=O)OCC(=O)NCCCOc1cccc(CN2CCCCC2)c1.Cl,inactive
10,Cc1ccc(S(=O)(=O)Nc2ccc3c(c2)C(=O)N([C@@H](C)CO)C[C@@H](C)[C@H](CN(C)Cc2ccc(Cl)c(Cl)c2)OCCCC[C@@H](C)O3)cc1,inactive
11,C[C@H](CO)N1C[C@H](C)[C@@H](CN(C)CC2CC2)OCCCC[C@H](C)Oc2ccc(NC(=O)Cc3ccccc3)cc2C1=O,inactive
12,C[C@@H]1CN([C@H](C)CO)C(=O)Cc2cc(NC(=O)Nc3cccc4ccccc34)ccc2O[C@@H]1CN(C)S(=O)(=O)c1ccc(F)cc1,inactive
13,COCC(=O)N1C[C@]2(C1)CN([C@H](CO)c1c2c2ccc(cc2n1C)OC)C(=O)CN1CCOCC1,inactive
14,C[C@@H]1CN([C@@H](C)CO)C(=O)c2cccc(NC(=O)Nc3ccc(F)cc3)c2O[C@H]1CN(C)Cc1ccc(Cl)c(Cl)c1,inactive
15,Cc1ccc(S(=O)(=O)Nc2ccc3c(c2)C(=O)N([C@@H](C)CO)C[C@@H](C)[C@H](CN(C)Cc2ccc(Oc4ccccc4)cc2)O3)cc1,inactive
16,C[C@@H]1CN([C@@H](C)CO)C(=O)Cc2cc(NC(=O)CCC(F)(F)F)ccc2O[C@@H]1CN(C)S(=O)(=O)c1ccccc1,inactive
17,Cn1cnc(S(=O)(=O)N2C[C@@H](O)COC[C@H]3O[C@@H](CC(=O)NC4CCCC4)CC[C@@H]32)c1,inactive
18,C[C@@H]1CN([C@H](C)CO)C(=O)c2cc(NC(=O)Nc3cccc4ccccc34)ccc2O[C@@H](C)CCCCO[C@@H]1CN(C)Cc1ccc2c(c1)OCO2,active
19,C[C@H](CO)N1C[C@H](C)[C@@H](CN(C)C(=O)c2ccncc2)Oc2cc(-c3cccc(C#N)c3)ccc2S1(=O)=O,inactive
20,COc1ccc(S(=O)(=O)N(C)C[C@@H]2Oc3ccc(NS(=O)(=O)c4c(C)noc4C)cc3C(=O)N([C@H](C)CO)C[C@@H]2C)cc1,inactive
21,O=C(C[C@@H]1CC[C@@H]2[C@H](COC[C@@H](O)CN2S(=O)(=O)c2ccccc2)O1)NCc1ccc2c(c1)OCO2,inactive
22,C[C@@H]1CN([C@H](C)CO)C(=O)c2cc(NC(=O)Nc3ccc(F)cc3)ccc2O[C@@H](C)CCCCO[C@@H]1CN(C)C(=O)NC1CCCCC1,inactive
23,O=C(C[C@@H]1CC=CCC[C@@H](Cc2ccc(F)cc2)C(=O)OC[C@H](Cc2ccccc2)NC1=O)NCCO,inactive

row,SMILES,cytotoxicity call
1,C[C@@H]1CCCCO[C@H](CN(C)C(=O)Nc2cccc3ccccc23)[C@H](C)CN([C@@H](C)CO)C(=O)c2cc(NC(=O)C3CCCCC3)ccc2O1,inactive
2,C[C@H]1CN([C@@H](C)CO)C(=O)c2cc(NS(=O)(=O)c3ccc(F)cc3)ccc2O[C@H]1CN(C)Cc1ccc(Oc2ccccc2)cc1,inactive
3,COc1ccc2c3c([nH]c2c1)[C@@H](CO)N(CC1CCCCC1)C[C@]13CN(C1)C(=O)Nc1cccc(c1)F,inactive
4,C[C@@H]1CN([C@@H](C)CO)S(=O)(=O)c2ccc(C#CCN(C)C)cc2O[C@@H]1CN(C)Cc1ccccc1F,inactive
5,C[C@@H]1CN([C@@H](C)CO)C(=O)c2cc(NC(=O)CCC(F)(F)F)ccc2O[C@@H](C)CCCCO[C@@H]1CN(C)S(=O)(=O)c1ccc(F)cc1,inactive
6,C[C@H](CO)N1C[C@H](C)[C@@H](CN(C)C(=O)Nc2ccc(C(F)(F)F)cc2)Oc2ccc(NC(=O)Nc3ccc(F)cc3)cc2C1=O,inactive
7,C[C@H](CO)N1C[C@H](C)[C@H](CN(C)C(=O)Nc2ccccc2)Oc2ccc(NC(=O)Nc3ccc(C(F)(F)F)cc3)cc2C1=O,active
8,COc1ccc(S(=O)(=O)N[C@H]2C=C[C@H](CC(=O)NCCc3ccncc3)O[C@H]2CO)cc1,inactive
9,C[C@H]1CN([C@@H](C)CO)C(=O)c2cc(NC(=O)Nc3ccc(C(F)(F)F)cc3)ccc2O[C@H]1CN(C)Cc1ccc2c(c1)OCO2,inactive
10,O=C(C[C@@H]1C[C@H]2c3cc(NS(=O)(=O)c4ccc(F)cc4)ccc3O[C@H]2[C@@H](CO)O1)NC1CCCCC1,inactive
11,C=CC[C@@H](CC(=O)N(CCO)Cc1ccccc1)C(=O)N[C@H](COC(=O)[C@@H](CC=C)Cc1ccc(F)cc1)c1ccccc1,inactive
12,C[C@@H]1CCCCO[C@@H](CN(C)Cc2ccc(Cl)c(Cl)c2)[C@H](C)CN([C@H](C)CO)C(=O)c2cc(NS(=O)(=O)c3ccc(F)cc3)ccc2O1,active
13,CC1(C)CC[C@]2(C(=O)O[C@H]3O[C@@H](CO)[C@@H](O)[C@@H](O)[C@@H]3O)CC[C@]3(C)C(=CC[C@H]4[C@@]5(C)C[C@@H](O)[C@H](O[C@H]6O[C@H](C(=O)O)[C@@H](O)[C@@H](O)[C@@H]6O)C(C)(C)[C@@H]5CC[C@]43C)[C@@H]2C1,inactive
14,C[C@@H]1CN([C@H](C)CO)C(=O)c2cccc(NC(=O)C3CC3)c2O[C@@H]1CN(C)Cc1ccc(-c2ccccc2)cc1,inactive
15,CCc1ccc(/C=C2\SC(=O)N(CCCCCCNC(=O)c3ccc(Nc4ccc([N+](=O)[O-])c5nonc45)cc3)C2=O)cc1,inactive
16,Cc1c(C)c2ccc(O[C@@H]3O[C@H](CO)[C@H](O)[C@H](O)[C@H]3O)cc2oc1=O,inactive
17,CS(=O)(=O)CCNCc1nc(-c2ccc3ncnc(Nc4ccc(OCc5cccc(F)c5)c(Cl)c4)c3c2)cs1,active
18,C[C@@H]1CN([C@H](C)CO)C(=O)c2cc(NS(=O)(=O)c3ccccc3)ccc2O[C@@H]1CN(C)Cc1ccc(-c2ccccc2)cc1,inactive
19,C[C@H]1CCCCO[C@@H](CN(C)C(=O)Nc2cccc3ccccc23)[C@@H](C)CN([C@@H](C)CO)C(=O)c2cc(NS(=O)(=O)c3cccs3)ccc2O1,inactive
20,C[C@@H]1CCCCO[C@@H](CN(C)CC2CCCCC2)[C@@H](C)CN([C@@H](C)CO)C(=O)c2cc(NC(=O)Nc3ccc(F)cc3)ccc2O1,inactive
21,Cc1noc(C)c1NC(=O)Nc1ccc2c(c1)C(=O)N([C@H](C)CO)C[C@@H](C)[C@H](CN(C)Cc1ccc(C(=O)O)cc1)OCCCC[C@@H](C)O2,inactive
